In the library only some 3.1% were active in any assay of this set; here they are far more common.
FadD28 FP inh: M. tuberculosis FadD28 bisubstrate binding inhibition; FadD28 bisubstrate probe binding, fluorescence polarization; 360,000 tested, 0.22% active; inhibition, % at 12.5 µM; AID 588549; in the data active = inhibition above about 8.5%, passing the limit was not always enough
GDH-TPI inh: counter-screen for M. tuberculosis FBA inhibitors: GDH-TPI coupled enzymes. GDH-TPI coupled enzyme counterscreen, NADH absorbance. inhibition, % at 4.8 µM. 360,000 tested, 1.2% active. AID 588335; in the data active = inhibition above about 30%
Mtb FBA inh: Mtb fructose-bisphosphate aldolase inhibition. purified M. tuberculosis FBA, fluorescence read-out. inhibition, % at 1 µM. 360,000 tested, 2.3% active. AID 588726; in the data active = inhibition above about 27%
Target sequence (P9WQA3 whole entry, looked up): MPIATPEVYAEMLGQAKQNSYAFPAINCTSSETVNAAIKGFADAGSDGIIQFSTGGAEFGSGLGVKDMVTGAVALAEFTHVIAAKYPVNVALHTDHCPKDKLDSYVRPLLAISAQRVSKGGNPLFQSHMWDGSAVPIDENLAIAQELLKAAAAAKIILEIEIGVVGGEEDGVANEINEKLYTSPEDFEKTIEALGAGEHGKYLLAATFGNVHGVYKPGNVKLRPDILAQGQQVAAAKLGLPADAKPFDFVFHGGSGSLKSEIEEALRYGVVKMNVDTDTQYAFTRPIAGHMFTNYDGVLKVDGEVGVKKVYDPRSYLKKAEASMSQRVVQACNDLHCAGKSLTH
SARS 3CLpro inh: SARS-CoV 3CLpro protease inhibition | 290,000 tested, 0.14% active | inhibition, % at 6 µM | recombinant SARS-CoV 3CLpro, quenched FRET peptide cleavage | P0C6X7; in the data active = inhibition above about 12%
Mtb BioA inh: blocks M. tuberculosis BioA enzyme activity | purified M. tuberculosis BioA enzyme, plate reader | inhibition, % at 9.99 µM | 360,000 tested, 0.096% active | AID 602481; in the data active = inhibition above about 40%
Of the large screens only hits and unclear results are named; the others gave an inactive call.

COCc1cc(C)nc2sc(C(=O)Nc3nccs3)c(N)c12	none
Cn1ccc2c(-c3ccc(F)cc3)cc3c(c21)C1CCC3C1 (configuration not stated)	none (no result: GDH-TPI inh, SARS 3CLpro inh)
CC(=O)N(C)C[C@@H]1Oc2ncc(C#Cc3cccc(F)c3)cc2C(=O)N([C@@H](C)CO)C[C@@H]1C	none (no result: FadD28 FP inh, GDH-TPI inh, Mtb FBA inh, SARS 3CLpro inh)
CN(C)CCCN1C(=O)c2cc3ccccc3cc2C1=O	none
N=C1/C(=C/c2ccco2)C(=O)N=C2SC(CC(=O)N3CCCC3)=NN12	GDH-TPI inh 31
Cc1ccc(N=Cc2ccc(N(C)C)cc2)cc1	GDH-TPI inh 38.6
Cc1ccc(C(=O)N2CCN(c3cccc(Cl)c3)CC2)cc1C	GDH-TPI inh 31
Cc1cccc(S(=O)(=O)N2C[C@H](O)COC[C@@H]3O[C@@H](CC(=O)Nc4ccc(-c5ccccc5)cc4)CC[C@H]32)c1	none (no result: FadD28 FP inh, GDH-TPI inh, Mtb FBA inh, SARS 3CLpro inh)
Cc1c(CC(=O)NCC(=O)O)c(=O)oc2cc3oc4c(c3cc12)CCCC4	none (no result: FadD28 FP inh)
COc1ccc(/C=C2\SC(=O)N(CCNC(=O)C3=COCCO3)C2=O)cc1	GDH-TPI inh 31 (no result: SARS 3CLpro inh)
CCCSC1=C(C#N)C(c2ccc(Cl)cc2Cl)CC(=O)N1 (configuration not stated)	none (no result: Mtb BioA inh)
COc1ccc2nc(Nc3ccccc3OC)sc2c1	none (no result: Mtb BioA inh)
COc1ccccc1CNC(=O)CCN1C(=O)c2ccccc2C1=O	Mtb FBA inh 117
CCCn1c(C)cc(/C=C(\C#N)C(=O)O)c1C	GDH-TPI inh 31
COc1ccc(N2CCN(C(=O)C3CCN(S(=O)(=O)c4c(C)noc4/C=C/N(C)C)CC3)CC2)cc1	GDH-TPI inh 44
CCCCOc1ccc(/C=N/NC(=S)Nc2cc(C)ccc2C)cc1	GDH-TPI inh 40
C[C@@H]1CN([C@@H](C)CO)C(=O)c2cccc(NC(=O)C3CC3)c2O[C@@H]1CN(C)C(=O)NC1CCCCC1	none (no result: FadD28 FP inh, GDH-TPI inh, Mtb FBA inh, SARS 3CLpro inh)
COc1ccccc1N1CCN(C(=O)c2cc3c(=O)n4ccccc4nc3s2)CC1	none (no result: SARS 3CLpro inh)
COc1cc(C(=O)N/N=C/c2ccsc2C)cc(OC)c1OC	GDH-TPI inh 37 (no result: Mtb BioA inh)
O=C(CCc1ccc(O)cc1)NN=Cc1ccc2c(c1)OCO2	none (no result: SARS 3CLpro inh)
CCOC(=O)C1Nc2ccccc2C2c3ccccc3CC12 (configuration not stated)	Mtb FBA inh 33 (no result: SARS 3CLpro inh)
NC(=O)c1cc2ccccc2oc1=NCc1ccccc1	none
NC(=S)N/N=C/c1c[nH]c2ccccc12	GDH-TPI inh 56
O=C(C[C@H]1CC[C@H](NC(=O)C2CCC2)[C@H](CO)O1)NCc1ccccc1Cl	none (no result: FadD28 FP inh, GDH-TPI inh, Mtb FBA inh, SARS 3CLpro inh)
COc1cc(/C=N/n2nnnc2Nc2ccccc2)cc(OC)c1OC	GDH-TPI inh 34
Cc1c(C)c2ccc(OCC(=O)N3CCN(Cc4ccccc4)CC3)cc2oc1=O	none (no result: SARS 3CLpro inh)
CCNC(=O)[C@@H]1[C@@H](CO)[C@@H]2Cn3c(ccc(-c4cncnc4)c3=O)[C@@H]2N1Cc1ccc2c(c1)OCO2	none (no result: FadD28 FP inh, GDH-TPI inh, Mtb FBA inh, SARS 3CLpro inh)
CC(=O)Nc1ccc(S(=O)(=O)NC(C(=O)O)C(C)C)cc1 (configuration not stated)	none
CCOc1ccc(N/N=C(/C#N)C(N)=O)cc1	GDH-TPI inh 33
CC(=O)Nc1ccc(/C=C/c2ccc3cccc([N+](=O)[O-])c3n2)cc1	GDH-TPI inh 40
CN1CCN(Cc2c(O)ccc3c(=O)c(Oc4ccccc4Cl)c(C(F)(F)F)oc23)CC1	none
O=C(Nc1ccc(F)cc1)N[C@H]1CC[C@H](CCNS(=O)(=O)c2ccccc2F)O[C@@H]1CO	none (no result: FadD28 FP inh, GDH-TPI inh, Mtb FBA inh, SARS 3CLpro inh)
COc1ccccc1/C=N\Nc1cn[nH]c(=O)c1Cl	none (no result: Mtb BioA inh)
C[C@@H]1CN([C@H](C)CO)C(=O)c2cc(NC(=O)NC3CCCCC3)ccc2O[C@@H]1CN(C)Cc1ccc(Cl)c(Cl)c1	none (no result: FadD28 FP inh, GDH-TPI inh, Mtb FBA inh, SARS 3CLpro inh)
COc1ccc(CN(C)C[C@@H]2Oc3c(NC(=O)NC4CCCCC4)cccc3C(=O)N([C@H](C)CO)C[C@@H]2C)cc1	none (no result: FadD28 FP inh, GDH-TPI inh, Mtb FBA inh, SARS 3CLpro inh)
CC1C2(C)OC(=N)C(C#N)(C(C)O2)C1(C#N)C#N (configuration not stated)	Mtb FBA inh 128 (no result: Mtb BioA inh)
C[C@H](CO)N1C[C@H](C)[C@H](CN(C)C(=O)Nc2ccc(F)cc2)Oc2ccc(NC(=O)c3ccncc3)cc2C1=O	none (no result: FadD28 FP inh, GDH-TPI inh, Mtb FBA inh, SARS 3CLpro inh)
CCCC#Cc1cnc2c(c1)C(=O)N([C@@H](C)CO)C[C@@H](C)[C@H](CN(C)C(=O)c1cnccn1)O2	none (no result: FadD28 FP inh, GDH-TPI inh, Mtb FBA inh, SARS 3CLpro inh)
CC1CN(C(=O)c2cc3c(=O)n4ccccc4nc3s2)CC(C)O1 (configuration not stated)	GDH-TPI inh 34, Mtb FBA inh 196
COc1cc(C2CC(c3ccccc3)=NN2c2ccccc2)ccc1OCC(=O)O (configuration not stated)	Mtb FBA inh active
Cc1noc(C)c1NC(=O)N(C)C[C@@H]1OCCCC[C@H](C)Oc2ccc(NC(=O)c3ccccc3)cc2C(=O)N([C@H](C)CO)C[C@H]1C	none (no result: FadD28 FP inh, GDH-TPI inh, Mtb FBA inh, SARS 3CLpro inh)

Screening results as filed in PubChem.
